Screening results from PubChem BioAssay.
A selection: hits, their analogues and other compounds. The true share with any hit is near 19%.
TDP1 cell noCPT – qHTS for Inhibitors of human tyrosyl-DNA phosphodiesterase 1 (TDP1): qHTS in cells in absence of CPT; 15% of 420,000 active; AID 686978, 2013; Potency, µM (highest dose often 46.2 µM), for inactives: at the highest dose activity change, negative = growth inhibition, actives largely listed as inhibitors; DT40 Tdp1-/- hTDP1 cells, no CPT, ATP luminescence, 48 h; also: potency is read from the fitted curve at half-maximal effect; nearly all actives have a fitted effect of over 55% in size
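Growth of hTDP1-complemented DT40 Tdp1-knockout cells is measured by ATP luminescence after at least 48 hr compound exposure at 37 °C, with DMSO substituting for the 20 nM CPT used in the parallel screen.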
HT1080-NT tox – qHTS for induction of synthetic lethality in tumor cells producing 2HG: qHTS for the HT-1080-NT fibrosarcoma cell line; Potency, µM (titrated, usually from 46.1 µM), without a hit: at the top dose activity, negative = less viability, actives largely listed as cytotoxic; AID 686970, 2013; HT-1080-NT fibrosarcoma viability, CellTiter-Glo ATP luminescence, 48 h; 1.6% of 360,000 active;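 also: NT is the 2HG producing partner of a matched IDH1 knockdown line; potency is read from the fitted curve at half-maximal effect; 0% = DMSO-treated cells and -100% = media-only wells without cells; nearly all actives have a fitted effect of over 55% in size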
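Read-out is CellTiter-Glo luminescence after 10 minutes at room temperature, following 48 hours' compound treatment of HT-1080-NT cells (750 cells/well, RPMI, 5% FBS, 37 degrees C).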
TDP1 cell CPT – qHTS for Inhibitors of human tyrosyl-DNA phosphodiesterase 1 (TDP1): qHTS in cells in presence of CPT; Potency, µM (titrated, usually from 46.2 µM), for the others: at the highest dose activity change, negative = growth inhibition, actives largely listed as inhibitors; chicken DT40 Tdp1-/-;hTDP1 cells + 20 nM CPT, ATP luminescence, 48 h; 12% of 420,000 active; also: potency is read from the fitted curve at half-maximal effect; nearly all actives have a fitted effect of over 55% in size
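Chicken DT40 Tdp1-/- cells stably complemented with human TDP1 were seeded at 400 cells/well in medium containing 20 nM camptothecin, exposed to pin-transferred compounds, and grown at 37 °C for at least 48 hr. Viability was read as ATP luminescence.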
IL1B secr inh – qHTS for Inhibitors of Inflammasome Signaling: IL-1-beta AlphaLISA Primary Screen; AID 743279, 2014; 4.7% of 360,000 active; THP-1 LPS/ATP IL-1B secretion, AlphaLISA, 16 h; stronger effect = lower value; activity change, % at 57.5 µM; in the data active = activity change below about -50%; inconclusive = mostly about -30% to -49%
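THP-1 cells pretreated 1 hr with compounds (up to 57.5 uM final), then stimulated with LPS (250 ng/mL final) plus ATP (1.25 mM final); secreted IL-1B measured by AlphaLISA after 16 hr, decreased signal indicating inhibition.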
HT1080 IDH1KD tx – qHTS for induction of synthetic lethality in tumor cells producing 2HG: qHTS for the HT-1080-IDH1KD cell line; HT-1080 IDH1 knockdown viability, ATP luminescence, 48 h; Potency, µM (highest dose often 46.1 µM), for the others: at the top dose activity, negative = toxicity, most hits filed as cytotoxic; 2% of 360,000 active; AID 686971, 2013;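 also: potency is read from the fitted curve at half-maximal effect; 0% = DMSO wells and -100% = cell-free medium wells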
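Cytotoxicity counter-line: IDH1KD HT-1080, 48 h, CellTiter-Glo. Curves classed by r2, magnitude and activity.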
uPA surface inh – qHTS for Inhibitors of Cell Surface uPA Generation. cell surface uPA generation assay, qHTS. Potency, µM (doses to about 38.3 µM), inactives show top-dose activity change, negative = inhibition, actives largely listed as inhibitors. 0.31% of 330,000 active. AID 540303, 2011; active = well fitted inhibition curve with a large enough effect; inconclusive = small, poorly fitted or top-dose-only effect; inactive = no such curve, though single readings can be large or run the other way; tested in mouse RAW 264.7 cells; also: potency is read from the fitted curve at half-maximal effect; nearly all actives have a fitted effect of over 55% in size
The depositor's hits bear a star. Unless noted, calls follow the shape of the dose curve; as a rule, active = well fitted curve in the direction sought with a large enough effect; inconclusive = small, poorly fitted or top-dose-only effect, or another doubt; inactive = no such curve, though single readings can be large; an effect the other way counts as inactive or inconclusive. Unless noted, % is scaled to controls: 0 for no effect and ±100 for the full control effect.

Results for CC1Cc2cc(S(=O)(=O)N3CCN(c4cccc(Cl)c4)CC3)ccc2N1C(=O)C1CC1 (stereo not drawn) ?
TDP1 cell noCPT: inconclusive; HT1080-NT tox: 15%; TDP1 cell CPT: inconclusive; IL1B secr inh: -19; HT1080 IDH1KD tx: 10%; uPA surface inh: 1%

How did O=C(CSc1nnc(CNc2ccc(F)cc2)o1)N1c2ccccc2Sc2ccccc21 do in these assays?
TDP1 cell noCPT: 26µM*; HT1080-NT tox: -20%; TDP1 cell CPT: 21µM*; IL1B secr inh: inconclusive; HT1080 IDH1KD tx: inconclusive

Results for CCN(CC)S(=O)(=O)c1cc(NC(=O)Cn2ncc(Cl)c(Cl)c2=O)ccc1C ?
TDP1 cell noCPT: 2.3µM*; HT1080-NT tox: 10µM*; TDP1 cell CPT: 3.7µM*; IL1B secr inh: -59*; HT1080 IDH1KD tx: 7.3µM*; uPA surface inh: -12%

Results for Cc1cc(N2CCCCC2)nc2ccc(NC(=O)/C=C/c3ccccc3Cl)cc12 ?
TDP1 cell noCPT: 10µM*; TDP1 cell CPT: 13µM*

What do the screens show for `CC(=NO)C1(C)CC=CCC1CO` (stereo not drawn)?
TDP1 cell noCPT: inconclusive; HT1080-NT tox: -1%; TDP1 cell CPT: -2%; IL1B secr inh: 1; HT1080 IDH1KD tx: -7%

Results for CCOC(=O)N1CCN(S(=O)(=O)c2ccc(C(=O)Nc3sc4c(c3C(=O)OC)CCN(C)C4)cc2)CC1 ?
TDP1 cell noCPT: inconclusive; HT1080-NT tox: 18µM*; TDP1 cell CPT: inconclusive; IL1B secr inh: -100*; HT1080 IDH1KD tx: inconclusive; uPA surface inh: -9%

How did O=c1c(C(c2ccc(Br)cc2)c2c(O)nc3n(c2=O)CCS3)c(O)nc2n1CCS2 do in these assays?
TDP1 cell noCPT: 2%; HT1080-NT tox: 3%; TDP1 cell CPT: 10%; IL1B secr inh: -69*; HT1080 IDH1KD tx: 4%; uPA surface inh: 1%

How did COc1cc(-c2noc(C)c2/C=C/c2ccc(N)cc2)cc(OC)c1OC do in these assays?
TDP1 cell noCPT: 1µM*; HT1080-NT tox: 0.58µM*; TDP1 cell CPT: 1.2µM*; IL1B secr inh: 97; HT1080 IDH1KD tx: 0.92µM*; uPA surface inh: inconclusive

What do the screens show for `C[C@@H]1CN([C@H](C)CO)C(=O)c2cc(Br)cnc2O[C@@H]1CN(C)C(=O)NC1CCCC1`?
TDP1 cell noCPT: -1%; HT1080-NT tox: 1%; TDP1 cell CPT: 0%; IL1B secr inh: 13; HT1080 IDH1KD tx: 1%

Results for COc1ccc(S(=O)(=O)Nc2cc3c(cc2NCc2ccccc2)n(C)c(=O)n3C)cc1 ?
TDP1 cell noCPT: inconclusive; TDP1 cell CPT: 8.2µM*

How did O=C(Nc1c(C(=O)N2CCN(c3ccccn3)CC2)oc2ccccc12)c1cccc([N+](=O)[O-])c1 do in these assays?
TDP1 cell noCPT: inconclusive; HT1080-NT tox: 5%; TDP1 cell CPT: inconclusive; IL1B secr inh: -28; HT1080 IDH1KD tx: 20%; uPA surface inh: 1%

Results for CCc1c(C#N)c(SCCC(=O)Nc2ccc(OC)cc2)nc2c1C(=O)CC(C)(C)C2 ?
TDP1 cell noCPT: inconclusive; HT1080-NT tox: -5%; TDP1 cell CPT: -24%; IL1B secr inh: inconclusive; HT1080 IDH1KD tx: -10%; uPA surface inh: -2%

What do the screens show for `CC(=O)N1CCN(Cc2nc3cc(NC(=O)c4ccccc4Cl)ccc3n2C)CC1`?
TDP1 cell noCPT: 4%; HT1080-NT tox: 11%; TDP1 cell CPT: -1%; IL1B secr inh: 57; HT1080 IDH1KD tx: 13%; uPA surface inh: 1%

What do the screens show for `Cn1c(=O)c2c(nc3n2CC(COc2ccccc2)O3)n(C)c1=O` (stereo not drawn)?
TDP1 cell noCPT: inconclusive; HT1080-NT tox: -11%; TDP1 cell CPT: -30%; IL1B secr inh: 5; HT1080 IDH1KD tx: -12%; uPA surface inh: 5%

What do the screens show for `OC(CNCc1ccccc1)(c1ccc(F)cc1)c1ccc(F)cc1`?
TDP1 cell noCPT: 18µM*; HT1080-NT tox: -27%; TDP1 cell CPT: inconclusive; IL1B secr inh: inconclusive; HT1080 IDH1KD tx: -23%; uPA surface inh: 0%

How did Cc1cc(C)c2nc(-c3ccncc3)cc(C(=O)N3CCN(Cc4ccccc4Cl)CC3)c2c1 do in these assays?
TDP1 cell noCPT: inconclusive; HT1080-NT tox: inconclusive; TDP1 cell CPT: inconclusive; IL1B secr inh: -75*; HT1080 IDH1KD tx: inconclusive; uPA surface inh: -7%

Results for Cc1ccc(Cc2nc3ccccc3nc2SCC(=O)N2CCN(c3ccccc3)CC2)cc1 ?
TDP1 cell noCPT: -24%; TDP1 cell CPT: -16%

What do the screens show for `COc1cc(C)c(C)cc1S(=O)(=O)Nc1cccc(-c2ccc(N3CCOCC3)nn2)c1`?
TDP1 cell noCPT: 16µM*; TDP1 cell CPT: inconclusive

How did CC1=C[C@H](C)[C@H](c2c(F)cccc2Cl)CC1=O do in these assays?
TDP1 cell noCPT: -15%; HT1080-NT tox: 8%; TDP1 cell CPT: -10%; IL1B secr inh: 4; HT1080 IDH1KD tx: -4%; uPA surface inh: -13%

How did CC(C)(C#N)NC(=O)C1CCCN1S(=O)(=O)c1ccc2ccccc2c1 (stereo not drawn) do in these assays?
TDP1 cell noCPT: inconclusive; HT1080-NT tox: inconclusive; TDP1 cell CPT: 23µM*; IL1B secr inh: 23; HT1080 IDH1KD tx: inconclusive; uPA surface inh: -8%

What do the screens show for `CCOC(=O)[C@]12CCCC=C1N(Cc1ccc(Cl)cc1Cl)C(=O)[C@H](CC(=O)N1CCCC1)C2`?
TDP1 cell noCPT: inconclusive; HT1080-NT tox: 1%; TDP1 cell CPT: inconclusive; IL1B secr inh: 0; HT1080 IDH1KD tx: -8%

What do the screens show for `Cc1oc2ncn(C)c(=O)c2c1C(=O)NCCCN1CCCC(C)C1` (stereo not drawn)?
TDP1 cell noCPT: -3%; TDP1 cell CPT: 10%

Results for Cc1ccc(Nc2nc(Cl)nc(NC(C)(C)C)n2)cc1 ?
TDP1 cell noCPT: 23µM*; HT1080-NT tox: -2%; TDP1 cell CPT: inconclusive; IL1B secr inh: -15; HT1080 IDH1KD tx: -1%; uPA surface inh: -13%

Results for CN(Cc1ccccc1)C(=O)c1ccc([N+](=O)[O-])o1 ?
TDP1 cell noCPT: inconclusive; HT1080-NT tox: -10%; TDP1 cell CPT: 23µM*; IL1B secr inh: inconclusive; HT1080 IDH1KD tx: 1%; uPA surface inh: inconclusive
